Activity calls are given as the source filed them. Rule for the calls: active = hit-call score of the fitted dose curve at least 0.9, where 1 is the maximum; inactive = score below 0.9.

The nature of the assay: CCTE_Padilla_ZF_Score.Any: CCTE's 144 Hour Post-fertilization zebrafish Assay Score for Any Mortality or Malformation, Padilla Lab (AID 2284416). As to the method: CCTE_Padilla_ZF_Phenotype_Score is a whole embryo, multiplexed assay using zebrafish ova exposed for 144 hours post fertilization on a 96-well plate.CCTE_Padilla_ZF_Score.Any is one of one assay component(s) measured or calculated from the CCTE_Padilla_ZF_Phenotype_Score assay. It is designed to make measurements of zebrafish development as detected with brightfield microscopy of developing zebrafish embryos.Data from the assay component CCTE_Padilla_ZF_Score.Any was analyzed into 1 assay endpoints. This assay endpoint, CCTE_Padilla_ZF_Score.Any, was analyzed in the positive analysis fitting direction relative to DMSO as the negative control and baseline of activity. Using a type of viability reporter, gain-of-signal activity can be used to understand changes in developmentals as they relate to the whole embryo. To generalize the intended target to other relatable targets, this assay endpoint is annotated to the zebrafish development intended target family, where the subfamily is embryonic morphogenesis and mortality.
Zebrafish husbandry: Wild type adult zebrafish (Danio rerio; undefined outbred stock obtained from Aquatic Research Organisms, Hampton, NH, 03842) were housed in an AAALAC-approved animal facility at 28C with a 14:10 h light: dark cycle (lights on at 08:30 h). Adult fish (2-3 females per male; density = 15-20 adults per tank) were kept in one of several 9-liter (L) flow-through colony tanks (Aquaneering Inc., San Diego, CA). All adults in a colony tank were placed in a 2 L (static) breeding tank (Aquatic Habitats, Apopka, FL) one hour prior to light onset. Typically, adults from two to three colony tanks were mated on the same day. Two hours after light onset the adults were returned to the colony tank. All embryos were gathered from each breeder tank, pooled, and placed in a 28C water bath for 2 h, followed by two washes with 0.06% bleach (v/v) in 10% Hanks' Balanced Salt Solution (13.7 mM NaCl 0.54 mM KCl, 25 uM Na2HPO4, 130 uM CaCl2 100 um MgSO4 and 420 um NaHCO3,), hereafter referred to as Hanks' solution, for 5 min in order to remove any residual bacteria or fungi. Immediately following washing, the embryos were examined, and healthy embryos were separated from dead or unfertilized eggs and moved into fresh Hanks'. Chemical exposures: Zebrafish embryos were exposed in 96-well plates. Between 6- and 8-hours post fertilization (hpf), healthy embryos (with chorions) were transferred, one embryo per well, into 96 well (0.5 mL) microtiter plates (Cell Culture-Treated, Flat-Bottom Microplate 96 well [Corning Costar, Kennebunk, ME; Cat 09-761-145]) filled with 200 uL of Hanks' solution. A random number generator was used to assign the order in which the rows of embryos were plated in 96 well plates each week. After plating, the embryos were dosed with 0.8 uL of the chemical dosing solution then immediately sealed with AlumaSeal II (Excel Scientific Inc, Victorville, CA) to prevent volatilization of the chemicals, and then placed in a leakproof secondary container. These containers were placed in an incubator maintained on a 14:10 h light: dark cycle at 26C for rearing. On 5 dpf, live larvae were gently moved out of the plate with test chemicals and into a new 96 well mesh plate (Millipore Corp., Bedford, MA) with just the Hanks' solution. Once within the mesh well plate, the animals were rinsed with 400 uL of fresh Hanks' three times, and then the plates were covered with a non-adhesive material (Microseal A, BioRad, Hercules, CA), plate lid added, and then plate sides wrapped in Parafilm (PM992, Bermis Company, Neenah, WI), and returned to the incubator. […]
Take `O=C(F)C(F)(F)C(F)(F)C(F)(F)C(=O)F`: the compound was called inactive.

In the case of `O=C(O)CCC(F)(F)C(F)(F)C(F)(F)C(F)(F)C(F)(F)F`, the AC50 is 10 µM (active).

On to `O=CC(F)(F)C(F)(F)C(F)(F)F`, for which the result was inactive.

On to `O=C(O)CCC(F)(F)C(F)(F)C(F)(F)C(F)(F)C(F)(F)C(F)(F)F`, for which the AC50 is 13.8 µM (active).

In the case of `FC(OC(F)(F)C(F)(F)C(F)(F)F)C(F)(F)F` (centres undefined), the compound was called inactive.

For `C=CC(F)(F)C(F)(F)C(F)(F)C(F)(F)F`, the outcome was inactive.

Take `FC1(F)C=CC(F)(F)C1(F)F`: the compound was called inactive.

With `FC(F)(F)C1(F)C(F)(F)C(F)(F)C(F)(F)C(F)(C(F)(F)F)C1(F)F` (centres undefined), the compound was classed as inactive.

In the case of `O=C(OC(=O)C(F)(F)C(F)(F)F)C(F)(F)C(F)(F)F`, the compound was called inactive.

Take `NC(C(F)(F)F)C(F)(F)F`: the result was inactive.

As for `COC(=O)C(F)(F)C(F)(F)C(F)(F)C(F)(F)C(F)(F)F`, the result was inactive.

Take `CN(CCO)S(=O)(=O)C(F)(F)C(F)(F)C(F)(F)C(F)(F)C(F)(F)C(F)(F)C(F)(F)C(F)(F)F`: the AC50 is 9.78 µM (active).

As to `FC(F)(F)N1C(F)(F)C(F)(F)OC(F)(F)C1(F)F`, the compound was classed as inactive.

As for `OCC(F)(F)C(F)(F)C(F)(F)C(F)(F)C(F)(F)C(F)(F)C(F)(F)C(F)(F)C(F)(F)C(F)(F)C(F)(F)F`, the call was inactive.

Consider `O=CC(F)(F)C(F)(F)C(F)(F)C(F)F`, for which the compound was called inactive.

With `C=CC(=O)OCCC(F)(F)C(F)(F)C(F)(F)C(F)(F)C(F)(F)C(F)(F)C(F)(F)C(F)(F)F`, the result was inactive.

Take `FC(F)(F)C1(F)C(F)(F)C(F)(F)C(F)(F)C1(F)F`: the compound was classed as inactive.

Turning to `O=P(O)(O)CCC(F)(F)C(F)(F)C(F)(F)C(F)(F)C(F)(F)C(F)(F)F`, the AC50 was 25.6 µM (active).

Take `FC(F)=C(F)C(F)(F)C(F)(F)C(F)(F)C(F)F`: the result was inactive.

In the case of `O=P(O)(O)CCC(F)(F)C(F)(F)C(F)(F)C(F)(F)C(F)(F)C(F)(F)C(F)(F)C(F)(F)F`, the AC50 is 2.32 µM (active).

Take `O=C(CC(=O)C(F)(F)C(F)(F)C(F)(F)F)c1cccs1`: the AC50 is 3.55 µM (active).

As to `O=C1OC(=O)C(F)(F)C1(F)F`, the call was inactive.

Consider `FCOC(C(F)(F)F)C(F)(F)F`, for which the outcome was inactive.

For `O=C(O)C(F)(F)OC(F)(F)C(F)(F)OC(F)(F)C(F)(F)OC(F)(F)C(F)(F)C(F)(F)C(F)(F)F`, the AC50 was 2.9 µM (active).

The record behind these values is PubChem BioAssay (EPA / NIEHS).
